Test results as given in PubChem BioAssay.
Calls of active or inactive are those of the source. Unless noted, how the calls were made is not given here.

How the values were obtained:
[1] = tested on: Wnt5a (protein binding on small-molecule microarray); assay: small molecules binding Wnt5a protein – biophysical, small-molecule microarray, 635/667 nm fluorescence, primary screen (AID 1142); conditions: 635 nm fluorescence, higher = more signal;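 further: fluorescence read at 667 nm with signal to noise per printed feature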
[2] = ATP-based viability of Huh7 replicon cells – cell-based, CellTiter-Glo luminescence, basal, 48 h, cytotoxicity control for HCV replication inhibitor project, primary screen (AID 1143); conditions: higher = more signal, called active from +8 up or from −8 down;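 further: Huh7 hepatoma cells carrying a hepatitis C replication reporter with no stimulus; test concentration not given here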
[3] = Pseudomonas biofilm growth suppression – PAO1 strain, BacTiter-Glo luminescence, LB-PBS, primary screen (AID 1144); conditions: P. aeruginosa PAO1 biofilm, 12 h, higher = more signal
[4] = basal CRE-LacZ reporter activity in PC12 – cell-based, unstimulated, primary screen (AID 1145); conditions: no forskolin, luminescence, 4.5 h, higher = more signal, called active from +8 up or from −8 down
[5] = forskolin-driven CRE-LacZ activity in PC12 – cell-based, CRE-LacZ reporter, forskolin-stimulated, primary screen (AID 1146); conditions: luminescence, 4.5 h, higher = more signal, called active from +8 up or from −8 down;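 further: PC12 cells with 6xCRE LacZ reporter stimulated by forskolin 10 µM; beta-galactosidase reporter signal reflecting CREB driven transcription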
[6] = target: Streptavidin (Streptomyces avidinii) (UniProt P22629); assay: compounds binding control protein streptavidin – biophysical, small-molecule microarray, 635/667 nm fluorescence, artefact control for SMM compound annotation, primary screen (AID 1147); conditions: higher = more signal;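 further: signal reflects streptavidin binding to arrayed compounds as a control protein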
Chain of Streptavidin (Streptomyces avidinii) (P22629 whole entry, looked up): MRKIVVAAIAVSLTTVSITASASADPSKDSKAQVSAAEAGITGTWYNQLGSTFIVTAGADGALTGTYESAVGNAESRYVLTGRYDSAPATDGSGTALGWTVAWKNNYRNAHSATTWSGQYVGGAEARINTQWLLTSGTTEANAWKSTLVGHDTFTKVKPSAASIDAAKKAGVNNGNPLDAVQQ

[7] = probe aInhba binding on compound microarray – biochemical, small-molecule microarray, 635/667 nm fluorescence, primary screen (AID 1148); conditions: higher = more signal;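 further: score merges 667nm spot fluorescence with signal-to-noise for antibody binding to printed compounds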
Torsin-1A (Homo sapiens) [8] = target: Torsin-1A (Homo sapiens) (UniProt O14656); assay: TOR1A wild-type binding on microarray – cell lysate, small-molecule microarray, lysate, 635/667 nm, primary screen (AID 1149); conditions: COS7 hTOR1A-WT lysate, 635 nm fluorescence, higher = more signal
Chain of Torsin-1A (Homo sapiens) (O14656 whole entry, looked up): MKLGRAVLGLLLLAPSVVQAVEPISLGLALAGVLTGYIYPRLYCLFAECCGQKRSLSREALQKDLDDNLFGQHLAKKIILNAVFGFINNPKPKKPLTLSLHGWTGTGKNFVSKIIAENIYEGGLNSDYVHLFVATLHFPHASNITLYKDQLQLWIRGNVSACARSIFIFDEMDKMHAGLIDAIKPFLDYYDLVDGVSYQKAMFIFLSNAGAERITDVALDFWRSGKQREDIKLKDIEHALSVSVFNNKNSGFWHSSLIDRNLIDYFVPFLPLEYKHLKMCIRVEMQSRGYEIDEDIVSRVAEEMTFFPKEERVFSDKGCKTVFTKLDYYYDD

Torsin-1A (Homo sapiens) [9] = target: Torsin-1A (Homo sapiens) (UniProt O14656); assay: torsin A mutant lysate binding on microarrays – cell lysate, small-molecule microarray, COS7 lysate, 635/667 nm fluorescence, primary screen (AID 1150); conditions: COS7 hTOR1A mutant lysate, 635 nm fluorescence, higher = more signal;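 further: score pools 667 nm emission and signal to noise measuring lysate protein binding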
[10] = tested on: Sonic hedgehog protein (Shh); assay: Sonic hedgehog microarray binding compounds – biochemical, small-molecule microarray, 635/667 nm fluorescence, primary screen (AID 1151); conditions: 635 nm fluorescence, higher = more signal;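 further: Shh protein binding to compounds spotted on small-molecule microarray slides; score combines spot fluorescence intensity with signal-to-noise across triplicate slides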
[11] = optical density shifts of acrAB sulA E. coli – strain DRC41, OD650, 48 h, E. coli filamentation inducer project, primary screen (AID 1152); conditions: higher = more signal, called active from +8 up or from −8 down;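 further: E. coli MC1000 strain DRC41 lacking acrAB efflux pump and sulA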
[12] = probe aLefty1 binding on compound microarray – biochemical, small-molecule microarray, 635/667 nm fluorescence, primary screen (AID 1153); conditions: higher = more signal;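 further: score merges spot fluorescence with signal-to-noise ratio from the scanned slide images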
[13] = plasmodial surface anion channel blockers, osmotic lysis – cell-based, P. falciparum Indochina, OD700, 1 h, primary screen (AID 1154); conditions: P. falciparum Indochina infected RBC osmotic lysis, higher = more signal, called active from +8 up or from −8 down
[14] = plasmodial surface anion channel blockers, osmotic lysis – cell-based, P. falciparum Indochina, OD700, 2 h, primary screen (AID 1155);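 further: lysis reports solute entry through the parasite surface anion channel PSAC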; conditions: P. falciparum Indochina infected erythrocytes, higher = more signal, called active from +8 up or from −8 down
[15] = changes in parasitized red cell lysis, either direction – P. falciparum Indochina, OD700, 3 h, PSAC antagonist project, primary screen (AID 1156); conditions: P. falciparum-infected erythrocytes, osmotic lysis, higher = more signal, called active from +8 up or from −8 down
[16] = plasmodial surface anion channel blockers, osmotic lysis – cell-based, P. falciparum Indochina, OD700, 18 h, primary screen (AID 1157); conditions: P. falciparum Indochina infected erythrocytes, osmotic lysis OD700, 18 h; higher = more signal, called active from +8 up or from −8 down
[17] = S6 kinase pathway phospho-S6 level changes – cell-based, A549, cytoblot, luminescence, serum-stimulated, primary screen (AID 1158); conditions: 5 h, higher = more signal;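 further: serum-stimulated A549 lung adenocarcinoma cells; signal is phosphorylated S6 detected by cytoblot immunostaining with HRP secondary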
[18] = target: NADPH oxidase 2 (Homo sapiens) (UniProt P04839); assay: compounds shifting NOX2 Amplex Red fluorescence – cell-based, HEK293-NOX2, PMA-stimulated, NOX inhibitor project, primary screen (AID 1159); conditions: 45 min, higher = more signal, called active from +8 up or from −8 down; further: test concentration not given here
Chain of NADPH oxidase 2 (Homo sapiens) (P04839 whole entry, looked up): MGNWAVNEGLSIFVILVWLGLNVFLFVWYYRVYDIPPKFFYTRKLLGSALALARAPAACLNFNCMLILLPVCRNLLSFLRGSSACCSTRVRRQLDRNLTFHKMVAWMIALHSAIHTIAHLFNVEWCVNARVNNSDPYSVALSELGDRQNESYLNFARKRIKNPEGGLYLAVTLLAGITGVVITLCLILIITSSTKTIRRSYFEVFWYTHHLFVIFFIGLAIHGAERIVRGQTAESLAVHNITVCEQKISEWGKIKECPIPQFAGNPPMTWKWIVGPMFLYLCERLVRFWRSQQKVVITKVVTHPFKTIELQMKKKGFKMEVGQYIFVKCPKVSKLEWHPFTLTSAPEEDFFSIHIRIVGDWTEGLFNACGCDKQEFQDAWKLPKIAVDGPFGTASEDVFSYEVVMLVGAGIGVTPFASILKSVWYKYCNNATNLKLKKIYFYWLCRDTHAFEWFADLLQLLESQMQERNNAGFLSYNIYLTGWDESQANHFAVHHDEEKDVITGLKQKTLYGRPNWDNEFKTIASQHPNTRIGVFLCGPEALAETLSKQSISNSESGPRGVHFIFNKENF

[19] = target: NADPH oxidase 4 (Homo sapiens) (UniProt Q9NPH5); assay: compounds shifting NOX4 Amplex Red fluorescence – cell-based, HEK293-NOX4, tetracycline-induced, NOX inhibitor project, primary screen (AID 1160); conditions: HEK293-NOX4, Amplex Red H2O2 fluorescence, 45 min; higher = more signal, called active from +8 up or from −8 down
Chain of NADPH oxidase 4 (Homo sapiens) (Q9NPH5 whole entry, looked up): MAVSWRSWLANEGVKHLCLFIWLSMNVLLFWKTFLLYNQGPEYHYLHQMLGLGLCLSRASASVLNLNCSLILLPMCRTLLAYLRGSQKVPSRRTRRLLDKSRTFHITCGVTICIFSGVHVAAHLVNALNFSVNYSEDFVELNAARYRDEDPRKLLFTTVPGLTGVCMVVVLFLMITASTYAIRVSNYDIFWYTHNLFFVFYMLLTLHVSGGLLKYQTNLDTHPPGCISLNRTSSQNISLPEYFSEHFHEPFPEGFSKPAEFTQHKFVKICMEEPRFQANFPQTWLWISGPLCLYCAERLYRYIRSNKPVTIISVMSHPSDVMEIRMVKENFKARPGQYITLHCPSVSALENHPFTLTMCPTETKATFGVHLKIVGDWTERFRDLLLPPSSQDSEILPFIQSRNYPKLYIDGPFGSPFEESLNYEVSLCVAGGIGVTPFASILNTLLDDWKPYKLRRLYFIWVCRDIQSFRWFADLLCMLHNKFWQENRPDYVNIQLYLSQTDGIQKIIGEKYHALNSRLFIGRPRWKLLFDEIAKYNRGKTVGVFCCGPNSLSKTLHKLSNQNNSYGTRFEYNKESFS

[20] = target: NADPH oxidase 5 (Homo sapiens) (UniProt Q96PH1); assay: compounds shifting NOX5 Amplex Red fluorescence – cell-based, HEK293-NOX5, NOX inhibitor project, primary screen (AID 1161); conditions: HEK293-NOX5, ionomycin, 45 min, higher = more signal
Chain of NADPH oxidase 5 (Homo sapiens) (Q96PH1 whole entry, looked up): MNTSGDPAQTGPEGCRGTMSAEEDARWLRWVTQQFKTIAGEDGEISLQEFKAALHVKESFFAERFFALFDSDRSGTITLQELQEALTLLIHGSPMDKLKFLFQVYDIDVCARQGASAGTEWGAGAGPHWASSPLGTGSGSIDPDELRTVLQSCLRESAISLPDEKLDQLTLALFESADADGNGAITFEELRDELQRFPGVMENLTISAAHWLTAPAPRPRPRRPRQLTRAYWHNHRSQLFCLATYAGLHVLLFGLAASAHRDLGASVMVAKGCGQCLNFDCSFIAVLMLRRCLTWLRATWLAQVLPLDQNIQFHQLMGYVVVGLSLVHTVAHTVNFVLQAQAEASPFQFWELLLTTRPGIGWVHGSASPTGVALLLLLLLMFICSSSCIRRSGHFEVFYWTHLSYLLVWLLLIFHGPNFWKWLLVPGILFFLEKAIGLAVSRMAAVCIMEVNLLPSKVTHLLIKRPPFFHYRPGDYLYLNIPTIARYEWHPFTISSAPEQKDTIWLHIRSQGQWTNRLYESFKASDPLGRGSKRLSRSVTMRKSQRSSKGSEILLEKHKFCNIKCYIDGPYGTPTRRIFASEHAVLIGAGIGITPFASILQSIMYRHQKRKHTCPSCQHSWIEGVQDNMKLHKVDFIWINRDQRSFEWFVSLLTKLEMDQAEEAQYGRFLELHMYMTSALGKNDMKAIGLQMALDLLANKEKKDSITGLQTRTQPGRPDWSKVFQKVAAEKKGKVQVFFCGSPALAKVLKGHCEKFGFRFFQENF

Row | Structure (SMILES) | composite z-score [1] | z-score [2] | z-score [3] | z-score [4] | z-score [5] | composite z-score [6] | composite z-score [7] | composite z-score (Torsin-1A (Homo sapiens) [8]) | composite z-score (Torsin-1A (Homo sapiens) [9]) | composite z-score [10] | z-score [11] | composite z-score [12] | z-score [13] | z-score [14] | z-score [15] | z-score [16] | z-score [17] | z-score [18] | z-score [19] | z-score [20]
1 | CCCN1C(=O)[C@]2(CCC(=O)OC(C)(C)C)N=C(c3ccc(OCCCO)cc3)O[C@@H]2c2ccccc21 | 0.456 | -4.35 (inactive) | -0.543 (inactive) | 0.512 (inactive) | -1.44 (inactive) | -0.374 | 0.173 | 1.51 | 0.111 | 1.7 | 0.239 (inactive) | 0.26 | 34.1 (active) | 36.8 (active) | 2.57 (inactive) | 8.76 (active) | -0.0347 | -3.07 (inactive) | -0.483 (inactive) | -1.51
2 | [N-]=[N+]=Nc1ccccc1[C@@H]1OC(c2ccc(OCCCO)cc2)=N[C@]1(Cc1ccccc1)C(=O)NCCN1CCOCC1 | 0.458 | -5.28 (inactive) | -0.528 (inactive) | 0.4 (inactive) | -1.37 (inactive) | 1.29 | 0.347 | 0.612 | 1.25 | -0.368 | 0.146 (inactive) | 0.142 | 30.2 (active) | 26.5 (active) | 3.9 (inactive) | 1.92 (inactive) | 1.39 | -3.29 (inactive) | -1.23 (inactive) | -2.13
3 | CC(C)(C)OC(=O)CC[C@]1(C(=O)NCC(O)CO)N=C(c2ccc(OCCCO)cc2)O[C@H]1c1ccccc1N=[N+]=[N-] (stereo not given in full) | 0.112 | -1.01 (inactive) | -0.00253 (inactive) | -0.0808 (inactive) | -1.48 (inactive) | 1.38 | 0.32 | 0.172 | 0.565 | 0.0555 | 0.618 (inactive) | 0.215 | 29.9 (active) | 27.1 (active) | 1.38 (inactive) | 6.1 (inactive) | -0.465 | -3.04 (inactive) | 1.04 (inactive) | -1.68
4 | CC(C)=CCCC=C(C)C(O)C1C=CC2C(=O)N(c3ccccc3)C(=O)C2N1Nc1ccc(C#N)cc1 (stereo not given) | 0.218 | -2.81 (inactive) | -1.21 (inactive) | 1.39 (inactive) | -0.35 (inactive) | 0.555 | 0.0841 | 0.0747 | 0.536 | 0.335 | -0.817 (inactive) | 0.304 | 15.5 (active) | 1.88 (inactive) | 0.918 (inactive) | -1.08 (inactive) | 0.0382 | -1.88 (inactive) | -1.6 (inactive) | -0.882
